The record followed here is PubChem BioAssay (EPA / NIEHS).

Common to all, as to conditions: mRNA level, 48 h; actives raise or lower the signal
Read-out in assay [1]: Interleukin 6 (IL6), IL6 (gene 3569)
Briefly: LTEA_HepaRG_IL6: Life Technologies and Expression Analysis (LTEA) Assay for Interleukin 6 (IL6) using HepaRG (AID 2283509). An outline of the steps:
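qRT-PCR read-out of IL6 transcript, normalized to three housekeeping genes, after 48 h chemical exposure of HepaRG cells; 8-point half-log series, top 100 uM, 0.5% DMSO vehicle. Bidirectional curve fitting against DMSO baseline.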

Read-out in assay [2]: Interleukin 6 Receptor (IL6R), IL6R (gene 3570)
The assay can be described thus: LTEA_HepaRG_IL6R: Life Technologies and Expression Analysis (LTEA) Assay for Interleukin 6 Receptor (IL6R) using HepaRG (AID 2283510).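 For AC50: differentiated human HepaRG liver cells in serum-free induction medium; TaqMan qRT-PCR signal normalized to ACTB GAPDH and POLR2A housekeeping genes.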 An outline of the steps: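 Cells were thawed, plated and cultured 48 h, then medium was changed to serum-free induction medium. Chemicals were added in duplicate (100 uM top, half-log steps, 0.5% DMSO) for 48 h. Lysates were analyzed by qRT-PCR for IL6R expression.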

Read-out in assay [3]: Potassium channel subfamily K member 1 (KCNK1), KCNK1 (gene 3775)
Briefly: LTEA_HepaRG_KCNK1: Life Technologies and Expression Analysis (LTEA) Assay for Potassium channel subfamily K member 1 (KCNK1) using HepaRG (AID 2283511). In outline: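 HepaRG, 48 h exposure, 8-pt half-log series top 100 uM, 0.5% DMSO vehicle, duplicates. Readout: KCNK1 transcript by qRT-PCR (Fluidigm array), housekeeping-normalized; bidirectional curve fit relative to DMSO baseline.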

Read-out in assay [4]: Keratin 19 (KRT19), KRT19 (gene 3880)
The assay can be described thus: LTEA_HepaRG_KRT19: Life Technologies and Expression Analysis (LTEA) Assay for Keratin 19 (KRT19) using HepaRG (AID 2283512). In outline:
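Readout is qRT-PCR of KRT19 mRNA, normalized to ACTB, GAPDH and POLR2A, from HepaRG cells treated 48 h with eight-point half-log dilutions topping at 100 uM. Activity in either direction is scored relative to 0.5% DMSO vehicle.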

Read-out in assay [5]: JUN Transcription Factor, JUN (gene 3725)
The assay can be described thus: LTEA_HepaRG_JUN: Life Technologies and Expression Analysis (LTEA) Assay for JUN Transcription Factor using HepaRG (AID 2283513). An outline of the steps: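 Read-out is JUN transcript level by TaqMan qRT-PCR, normalized to ACTB, GAPDH and POLR2A, after 48 h chemical treatment of HepaRG cells. Concentration-response spanned eight half-log points up to 100 uM in 0.5% DMSO.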

Read-out in assay [6]: Lipoprotein lipase (LPL), LPL (gene 4023)
Briefly: LTEA_HepaRG_LPL: Life Technologies and Expression Analysis (LTEA) Assay for Lipoprotein lipase (LPL) using HepaRG (AID 2283515). In outline: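 HepaRG, 48 h exposure, 8-pt half-log dilutions from 100 uM, 0.5% DMSO vehicle, duplicates; qRT-PCR (Fluidigm array) of LPL mRNA vs housekeeping genes; bidirectional curve fit relative to DMSO baseline.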

Read-out in assay [7]: MicroRNA 122 (MIR122), gene 406906
Briefly: LTEA_HepaRG_MIR122: Life Technologies and Expression Analysis (LTEA) Assay for MicroRNA 122 (MIR122) using HepaRG (AID 2283516). Note: the transcript read is the microRNA miR-122. An outline of the steps:
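Human liver HepaRG cultures receive test chemicals for 48 h at eight half-log concentrations from 100 uM. Expression is quantified by qRT-PCR with ACTB/GAPDH/POLR2A normalization and fitted bidirectionally against 0.5% DMSO.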

Read-out in assay [8]: matrix metalloproteinase-10 (MMP10), MMP10 (gene 4319)
The assay can be described thus: LTEA_HepaRG_MMP10: Life Technologies and Expression Analysis (LTEA) Assay for matrix metalloproteinase-10 (MMP10) using HepaRG (AID 2283517). An outline of the steps: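 Transcript levels come from Fluidigm qRT-PCR normalized to three housekeeping genes, with curves fitted bidirectionally against 0.5% DMSO. Human HepaRG cells were dosed for 48 hours at concentrations up to 100 uM.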

Read-out in assay [9]: MYC, MYC (gene 4609)
The assay can be described thus: LTEA_HepaRG_MYC: Life Technologies and Expression Analysis (LTEA) Assay for MYC using HepaRG (AID 2283518). In outline:
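Expression changes were scored by TaqMan qRT-PCR with ACTB, GAPDH and POLR2A normalization. Cultures in serum-free induction medium received duplicate 8-point concentration series, highest 100 uM, for 48 h; DMSO (0.5%) served as baseline.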

Read-out in assay [10]: Lipase C (LIPC), LIPC (gene 3990)
The assay can be described thus: LTEA_HepaRG_LIPC: Life Technologies and Expression Analysis (LTEA) Assay for Lipase C (LIPC) using HepaRG (AID 2283514). An outline of the steps:
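HepaRG, 48 h exposure, 8-pt half-log series from 100 uM in 0.5% DMSO, duplicates. Readout: LIPC mRNA by Fluidigm qRT-PCR, housekeeping-normalized (ACTB/GAPDH/POLR2A). Gain or loss fitted bidirectionally against DMSO baseline.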

Activity calls are given as the source filed them. Rule for the calls: active = hit-call score of the fitted dose curve at least 0.9, where 1 is the maximum; inactive = score below 0.9.

Consider `C[Si]1(C)O[Si](C)(C)O[Si](C)(C)O[Si](C)(C)O1`, for which the compound was called inactive in assay [1], in [2], in assay [3], in assay [4], in [5] and in assay [6]. The compound was classed as inactive in [7], in [8] and in assay [9].
`CC(=O)OCCOCCOCCOC(C)=O`: the outcome in assay [2], in assay [3], in assay [4], in assay [5], in [10] and in assay [6] was inactive. The call in assay [7], in assay [8] and in [9] was inactive.
With `COc1cc(C=O)ccc1O`, the compound was called inactive in assay [1], in assay [2], in assay [3], in assay [4], in [5] and in [6]. Moreover, the compound was called inactive in assay [7], in assay [8] and in assay [9].
For `CN1CCCC1=O`, the result in [1], in assay [2], in assay [3], in assay [4], in assay [5] and in [6] was inactive. The compound was called inactive in [7], in assay [8] and in assay [9].
For `CCCCCCC(=O)OCC`, the call in assay [2], in [3], in [4], in [5], in assay [10] and in assay [6] was inactive. For the same compound, the compound was called inactive in assay [7], in assay [8] and in assay [9].
Turning to `COc1cc(S(=O)(=O)O)c(C)cc1N=Nc1c(O)ccc2cc(S(=O)(=O)O)ccc12`, the compound was called inactive in assay [1], in [2], in assay [3], in [4], in assay [5] and in [6]. Also, the outcome in assay [7], in assay [8] and in assay [9] was inactive.
In the case of `COC(=O)c1ccc(O)cc1`, the result in assay [1], in assay [2], in assay [3], in assay [4], in assay [5] and in [6] was inactive. The call in assay [7], in assay [8] and in [9] was inactive.
In the case of `COCCOC[C@H](CC1(C(=O)NC2CCC(C(=O)O)CC2)CCCC1)C(=O)Oc1ccc2c(c1)CCC2` (some centres undefined), the result in [1], in [2], in assay [3], in [4], in [5] and in assay [6] was inactive. Also, the result in [7], in [8] and in assay [9] was inactive.
As to `CCCc1cc(=O)[nH]c(=S)[nH]1`, the compound was classed as inactive in assay [1], in assay [2], in assay [3], in [4], in assay [5] and in assay [6]. In addition, the call in assay [7], in [8] and in assay [9] was inactive.
`O=[N+]([O-])C(CO)(CO)CO`: the call in [2], in [3], in [4], in assay [5], in assay [10] and in [6] was inactive. Besides, the compound was called inactive in assay [7], in assay [8] and in assay [9].
As usually defined, the AC50 is the concentration giving half of the maximal activity seen. `Nc1ccc2c(c1)C(=O)c1ccccc1C2=O`: the compound was called inactive in assay [2], in assay [3], in [5] and in assay [8]. Besides, the AC50 was 9.08 µM (active) in assay [4]; 8.27 µM (active) in assay [10]; 2.09 µM (active) in assay [6]; 4.24 µM (active) in assay [7]; 12.3 µM (active) in assay [9].
In the case of `CCCCCCCCCCCCCO`, the result in assay [2], in [3], in [4], in assay [5], in assay [10] and in [6] was inactive. In addition, the compound was classed as inactive in [7], in assay [8] and in [9].
Turning to `Cc1oc(-c2ccccc2)nc1CCOc1cccc2c1ccn2CCC(=O)O`, the AC50 in assay [2] is 77.6 µM (active); in assay [4], 88.5 µM (active); in assay [10], 79.2 µM (active); in [6] it was 0.0309 µM (active); in assay [7], 90.1 µM (active); in assay [8] it was 82.1 µM (active). For the same compound, the AC50 in assay [9] is 81.9 µM (active). In addition, the compound was called inactive in assay [3] and in [5].
Turning to `COc1ccc(S(=O)(=O)N2C(=O)[C@@](c3ccccc3OC)(N3C[C@H](O)C[C@H]3C(=O)N(C)C)c3cc(Cl)ccc32)c(OC)c1`, the AC50 in assay [2] was 13.2 µM (active); in assay [3] it was 50 µM (active); in [10], 15.8 µM (active); in assay [6] it was 12.1 µM (active); in [7] it was 50 µM (active); in assay [8], 50 µM (active). Besides, in assay [9], the AC50 is 76.5 µM (active). The compound was classed as inactive in [4] and in [5].
As for `O=c1[nH]cc(F)c(=O)[nH]1`, the values for the AC50 in assay [2], in assay [10] and in assay [6] were 51 µM (active), 80.6 µM (active) and 34.5 µM (active), respectively. Moreover, the call in assay [3], in assay [4], in assay [5], in [7], in assay [8] and in [9] was inactive.
For the compound `CCNc1cccc(C)c1`, the compound was called inactive in [2], in assay [3], in assay [4], in assay [5], in assay [6] and in assay [7]. The call in assay [8] and in assay [9] was inactive.
In the case of `CC=Cc1ccc(O)c(OC)c1`, the compound was classed as inactive in assay [2], in assay [3], in [4], in assay [5], in [6] and in assay [7]. The compound was called inactive in [8] and in assay [9].
On to `COc1cc(-c2nc(NC(=O)c3cc4cc(C)cc(C)c4n3CC(=O)O)sc2CCC2CCCCC2)c(OC)cc1Cl`, for which the AC50 in [2] is 26.5 µM (active); in assay [4], 11.4 µM (active); in assay [5] it was 10.7 µM (active); in [10], 6.41 µM (active); in [6], 10.5 µM (active); in assay [7], 6.1 µM (active). Moreover, the AC50 in assay [8] is 3.51 µM (active); in [9], 19.8 µM (active). Also, in assay [3], the call was inactive.
With `CC(C)(C)c1cc(O)c(C(C)(C)C)cc1O`, the AC50 in assay [2] is 77.6 µM (active); in [4], 77.4 µM (active); in assay [7], 79.8 µM (active); in assay [8], 93.6 µM (active). The compound was classed as inactive in [3], in assay [5], in [6] and in assay [9].
Take `CCCCCCCC=O`: the compound was called inactive in [2], in [3], in assay [5], in [6], in assay [7] and in assay [8]. Also, the call in [9] was inactive. The AC50 in assay [4] was 1.32 µM (active).
On to `CCCCN(CCCC)CCCC`, for which the compound was classed as inactive in [2], in [3], in [4], in assay [5], in [6] and in assay [7]. The result in [8] and in [9] was inactive.
